Results from ChEMBL document CHEMBL4888484, “Replenishing the malaria drug discovery pipeline: Screening and hit evaluation of the MMV Hit Generation Library 1 (HGL1) against asexual blood stage Plasmodium falciparum ,using a nano luciferase reporter read-out” (2022).
Hit rate of the full screen: of about 4,800 compounds, about 410 (8.5%) showed an effect of 50% or more. This is one part of a sample in which strong results are shown more often than they occur.

Tested on: Plasmodium falciparum
Assay: Confirmatory screen in NF54 pLDH assay, in single point, at 2uM, 72h
Type: functional, Erythrocyte
Conditions: timepoint 72 hour

Structure (SMILES) | % Inhibition
COc1cccc(NC(=O)Cn2c(=O)n(C)c(=O)c3sc(N4CCCC4)nc32)c1 | 1%
CCn1cc(C(=O)Nc2n[nH]c3ccc(C(F)(F)F)cc23)cn1 | -4%
CCc1ccc(/C=C/c2c[nH]c3ccccc23)[n+](CC)c1 | 88%
CCOc1cccc2c1OC1(C)C(C(=O)Nc3ccc(C)cc3C)C2NC(=O)N1c1ccccc1 (centres undefined) | -7%
CC(=O)N[C@H]1CCc2nc(N)sc2C1 | 13%
Cc1cccc(NC(=O)c2cc(C)nc3c2c(C)nn3-c2ccc(F)cc2)c1 | 0%
Cc1[nH]ccc1C(=O)N1CC[C@]2(CCN(C(=O)OC(C)(C)C)C2)C1 | 13%
CC[C@@]1(C)CCCN(C(=O)Cc2c(C)noc2Cl)C1 | 87%
N#Cc1ccccc1OCc1csc(-c2ccccn2)n1 | 6%
COc1ccc2oc(-c3ccc(CNC(=O)c4cccnc4)cc3)nc2c1 | 6%
O=C(Cc1ccc(N(Cc2cccc(F)c2)C(=O)C2CCCC2)cc1)NCCN1CCCCC1 | 43%
CN1CCC[C@H](C(=O)Nc2nc(C3CC3)cs2)C1 | -2%
Cc1cc2nc(C)c(=O)n(Cc3ccc(C(=O)N4CCC(Cc5ccccc5)CC4)cc3)c2cc1C | 12%
Cn1c(=O)c2c(ncn2CC(=O)N(Cc2ccccc2)C2CC2)n(C)c1=O | 2%
CN(C)Cc1ccc(NC(=O)c2cc(F)cc3c(=O)c4cc(F)ccc4[nH]c23)cc1 | 95%
CC[C@@H](Cc1ccccc1Br)C(=O)NCCC(N)=O | -6%
COc1ccc(CC(=N)Nc2cc3cc(OC)c(OC)cc3c(Cc3ccc(OC)c(OC)c3)n2)cc1OC | 89%
Cc1[nH]c2nc3ccccc3n2c(=O)c1Cc1ccccc1Cl | -15%
O=C(c1cc(-c2ccncc2)on1)N1CCOC2(CCCCCC2)C1 | 8%
c1ccc(-c2cn[nH]c2N2CCNCC2)cc1 | -16%
Cn1c(Cc2n[n+]3c(-c4ccccc4)cc(-c4ccccc4)nc3n2C)n[n+]2c(-c3ccccc3)cc(-c3ccccc3)nc12 | 95%
COc1ccc(NC(=O)CCC(=O)N2CCc3ccccc3C2)cc1 | 6%

Structure (SMILES) | % Inhibition
COc1ccc(CC[C@H](C)NC(=O)NCCCN2CCCC2=O)cc1 | 11%
O=C1C2C(Cc3ccccc3)NC3(C(=O)Nc4ccccc43)C2C(=O)N1c1cccc(C(F)(F)F)c1 (centres undefined) | 6%
O=C(CC1CCOCC1)N1CCN(C(=O)c2ccco2)CC1 | -18%
N=C(N)NCc1ccc(COCc2ccccc2)cc1 | 17%
Cc1ccc2nc(C3CC3)cc(C(=O)N3C[C@@H](O)C[C@H]3CO)c2c1 | -1%
Cn1ncn(CC(=O)c2cccc(Cl)c2Cl)c1=O | -14%
O=C(OCc1cncs1)c1ccccc1 | 10%
CC[C@H](O)CN1CCC(Nc2ncnc3cc(Cl)ccc23)CC1 | 75%
Cc1cn(Cc2ncc(C(F)(F)F)cc2Cl)c(=O)[nH]c1=O | -18%
CC(C)NC(=O)C(=O)Nc1nccs1 | -19%
Cc1ccccc1[C@H](CC(=O)O)NC(=O)C(F)(F)F | 16%
CC1CC(c2ccccc2)CCN1C(=O)c1cc(C2CC2)on1 (centres undefined) | 6%
CCC1=NN2C(=NC(C(=O)O)=C[C@H]2c2ccc(O)cc2)N1 | -3%
COC1CCC(CC(=O)N[C@H]2CC(=O)N(c3ccccc3)C2)CC1 (some centres undefined) | 10%
CC(C)(C)OC(=O)CN(c1cc(F)cc(F)c1)S(=O)(=O)c1ccc2nncn2c1 | -2%
Cc1nn(CCOc2ccccc2)c(=O)n1-c1ccc(C(C)C)cc1 | 14%
CCOc1ccc(C/C(=C/N)c2nc(-c3ccc(Cl)cc3)cs2)cc1 | 15%
Cc1noc([C@H]2CCCN(C(=O)c3cc4c(s3)CCC4)C2)n1 | -5%
Cc1ccn(-c2ccc(C(=O)NC3CCCC3)cn2)n1 | -9%
Cn1c(-c2ccc(Cl)c(Cl)c2)c[n+](CC(=O)c2ccc(F)cc2)c1N | -12%
O=C(CN1C(=O)COc2ccccc21)N1CCC[C@H](c2nc3ccccc3s2)C1 | -13%
CC(C1Cc2ccccc2O1)N(C)C(=O)c1n[nH]c2c1CCC2 (centres undefined) | -6%

Structure (SMILES) | % Inhibition
COc1ccc2nc(C(F)(F)F)nc(N3CCNC(=O)CCN(C(=O)C(F)=C4CCCC4)CC3)c2c1 | 14%
COc1ccc(CC(=O)Nc2cc(C)n(-c3cccc(Cl)c3)n2)cc1 | 93%
CCC(C)(CC)[C@@](O)(C#CC[N+]1(Cc2ccccc2)CCCCC1)c1ccccc1 | 22%
O=C1Nc2ccccc2[C@@]12Nc1ccccc1CO2 | 9%
CN1CC[C@H](CN(C)Cc2ccc3cc(O)ccc3c2)C1 | 36%
Cc1ocnc1C(=O)N[C@H]1CCN(c2ccc(Cl)c(F)c2)C1=O | 7%
Cc1ccn(Cc2nc(N)nc(N(C)C)n2)c(=O)c1C#N | 4%
CCCOc1cccc2c(NC3CCN(CCOC)CC3)ccnc12 | 48%
Cc1nscc1C(=O)Nc1cccc(OCCN2CCCC2)c1 | -15%
Cc1c(NC(=O)c2ccc(-c3cccc(F)c3)o2)cccc1-c1nc2ncccc2o1 | -2%
COCc1cc2nn(CC(=O)Nc3ccc(F)c(F)c3)c(=O)n2c(-c2ccccc2)n1 | -15%
c1cc([C@@H]2CN(Cc3noc(C4CC4)n3)CCO2)cs1 | 7%
Cc1cc(NC(=O)NC(C)C)c2[nH]c(C(=O)N3CCOCC3)c(-c3ccccc3)c2c1 | 9%
NC(=O)C(NC(=O)c1cccc(Cl)c1)C(N)=O | 85%
Cc1ccc(OCC(=O)Nc2ccc(N3CCn4c(nc5ccccc54)C3)cc2Cl)cc1 | -20%
c1ccc(Oc2ccc(-c3csc4nc5ccccc5n34)cc2)cc1 | 5%
CCc1ccc(NC(=O)c2sc3nc(C)c(C(=O)Nc4ccc(C)cc4C)c(-c4ccccc4Cl)c3c2N)cc1 | 5%
CCn1ncc(NC(=O)c2cc(-c3ccccc3)on2)c1C | -19%
Cc1ccc(NC(=O)COC(=O)c2nccc3ccccc23)cc1 | 11%
COc1ccc(-c2cc(-c3ccccc3)nc(N3CCC(C)CC3)n2)cc1 | 43%
